# Laboratory results as given in PMC5540273 (PLoS ONE, 2017).
# Legend:
# Details in all cases: concentration: 1 μM,replicates: in singlicate; n = 1
# ASK2 = system: T1, ASK2
# T1 construct: gene MAP3K6
# AURKA = system: AURKA
# AURKB = system: AURKB
# AURKC = system: AURKC
# AXL = system: AXL
# BIKE = system: T2, BIKE
# T2 construct: gene BMP2K
# BLK = system: BLK
# BMPR1A = system: BMPR1A
# BMPR1B = system: BMPR1B
# BMPR2 = system: BMPR2
# BMX = system: BMX
# BRAF = system: BRAF
# BRK = system: T3, BRK
# T3 construct: gene PTK6
# BRSK1 = system: BRSK1
# BRSK2 = system: BRSK2
# BTK = system: BTK
# BUB1 = system: BUB1
# CAMK1B = system: CAMK1B
# CAMK1D = system: CAMK1D
# CAMK1G = system: CAMK1G
# 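Note: KINOMEscan kinase panel screen.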
Structure (SMILES),%Inh (ASK2) [%],%Inh (AURKA) [%],%Inh (AURKB) [%],%Inh (AURKC) [%],%Inh (AXL) [%],%Inh (BIKE) [%],%Inh (BLK) [%],%Inh (BMPR1A) [%],%Inh (BMPR1B) [%],%Inh (BMPR2) [%],%Inh (BMX) [%],%Inh (BRAF) [%],%Inh (BRK) [%],%Inh (BRSK1) [%],%Inh (BRSK2) [%],%Inh (BTK) [%],%Inh (BUB1) [%],%Inh (CAMK1B) [%],%Inh (CAMK1D) [%],%Inh (CAMK1G) [%]
Cn1ccc2ncnc(Oc3ccc(NC(=O)Nc4cccc(C(F)(F)F)c4)c(F)c3)c21,0,5,88,65,87,18,22,0,0,0,1,62,0,0,2,30,0,0,12,11
CN(c1ccc2c(c1)nc(NCc1ccc(F)cc1)n2C)c1ccnc(Nc2ccc(CS(C)(=O)=O)cc2)n1.Cl [GW813244],0,77,70,67,68,33,57,16,0,10,16,96.8,88,0,0,0,50,0,0,22
Cn1ccc2ncnc(Oc3ccc(NC(=O)Nc4cc(C(C)(C)C)on4)c(Cl)c3)c21,0,6,88,15,97.2,0,87,7,16,5,33,76,10,8,0,0,5,0,14,12
Cl.Nc1n[nH]c2cc(-c3ccccn3)ccc12 [GSK2189892],0,0,8,0,0,32,22,0,0,0,12,0,32,0,0,0,0,0,25,0
Cc1ccc(Nc2ccnc(Nc3ccc4c(c3)CS(=O)(=O)C4)n2)cc1O.Cl [GW579362],3,100,85,97.9,86,99.8,99.5,85,99.8,62,80,77,95,10,3,100,99.3,31,38,34
COc1cccc(C2=C(Nc3cccc(Cl)c3)C(=O)NC2=O)c1 [SB-341556],22,0,15,3,12,34,72,0,0,0,24,0,19,11,2,0,23,29,36,0
O=C1NCCc2[nH]c(-c3ccncc3)cc21,0,28,0,11,8,33,15,27,92.9,43,35,0,0,0,6,0,20,1,11,0
O=C(Nc1ccccc1)c1cccc(Oc2ccc3nccn3n2)c1,3,0,4,28,0,5,9,0,14,22,17,3,0,7,0,0,0,0,0,0
CN(c1ccccc1CNc1nc(Nc2ccc3c(c2)CC(=O)N3)ncc1C(F)(F)F)S(C)(=O)=O,0,97.2,98.7,84,92.4,56,64,12,0,0,39,0,0,14,36,0,0,0,0,0
